Screening results (PubChem)
Rows were chosen to be rich in hits. Some 2.7% of all compounds tested hit in one or more screens of this group.
RXFP1 agonist: activates the human relaxin receptor RXFP1 | Potency, µM (titrated, usually from 57.5 µM), inactives show at the top dose activation, most hits filed as activators | hit rate 0.3% among 370,000 | Q9HBX9 | HEK293T-RXFP1 cAMP TR-FRET, 30 min; response scale: percent of porcine relaxin response, buffer zero | AID 2676; active means well fitted activation curve with a large enough effect; inconclusive means small, poorly fitted or top-dose-only effect; further: potency means the concentration at half of the fitted maximal effect; on the % scale 0 is the no-effect control and ±100 the full control effect; nearly all actives have a fitted effect of over 60% in size
Target sequence (Q9HBX9 whole entry, looked up): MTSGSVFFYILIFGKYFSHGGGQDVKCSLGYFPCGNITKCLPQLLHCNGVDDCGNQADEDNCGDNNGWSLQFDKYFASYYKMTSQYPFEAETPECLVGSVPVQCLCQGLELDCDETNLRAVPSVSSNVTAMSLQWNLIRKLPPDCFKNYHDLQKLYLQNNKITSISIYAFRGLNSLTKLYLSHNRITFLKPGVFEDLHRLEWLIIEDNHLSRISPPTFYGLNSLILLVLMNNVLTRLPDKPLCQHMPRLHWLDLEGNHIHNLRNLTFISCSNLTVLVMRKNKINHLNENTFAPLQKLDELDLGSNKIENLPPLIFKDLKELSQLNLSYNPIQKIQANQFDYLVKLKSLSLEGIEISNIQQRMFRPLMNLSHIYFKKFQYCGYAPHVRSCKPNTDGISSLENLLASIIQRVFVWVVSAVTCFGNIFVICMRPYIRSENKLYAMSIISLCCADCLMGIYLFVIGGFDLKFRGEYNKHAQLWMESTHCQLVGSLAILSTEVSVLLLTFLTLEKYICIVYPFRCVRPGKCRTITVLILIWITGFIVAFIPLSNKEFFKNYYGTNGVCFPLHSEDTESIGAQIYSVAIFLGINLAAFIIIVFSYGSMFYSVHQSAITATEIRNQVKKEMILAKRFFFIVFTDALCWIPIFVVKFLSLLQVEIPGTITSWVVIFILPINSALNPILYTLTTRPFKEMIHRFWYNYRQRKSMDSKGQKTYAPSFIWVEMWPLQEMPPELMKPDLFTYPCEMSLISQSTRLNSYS
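HEK293T cells stably expressing RXFP1 were pretreated with the PDE4 inhibitor Ro 20174, exposed to compounds for 30 min at 37C, lysed, and cAMP was read by TR-FRET. Data normalized to buffer (basal) and 29 nM porcine relaxin (100%).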
RXFP1 antagonist: blocks the human relaxin receptor RXFP1; Q9HBX9; AID 1259400; HEK293-RXFP1, relaxin-stimulated cAMP HTRF, 30 min; hits give low values; activity change, negative = inhibition, % at 57.5 µM; hit rate 0.59% among 350,000;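 active means activity change of -60% or lower, but not beyond a set lower limit; inconclusive means change between -60% and -40%, or beyond the set limit; inactive means change above -40%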; further: on the % scale 0 is the no-effect control and ±100 the full control effect
Akt phos inh: Akt phosphorylation inhibition; activity change, % for hits at 50 µM; Neuro2A IGF-stimulated pAkt S473 HTRF, 20 min; hits give low values; AID 651550; hit rate 0.32% among 360,000; in the data active means activity change below about -80%; inconclusive means mostly about -51% to -80%; further: on the % scale 0 is the no-effect control and ±100 the full control effect
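Neuro2A cells in DMEM with 0.5% FBS, overnight at 37 deg C, given compound at single 50 µM final, then IGF (6 nM final) for 20 min at 37 deg C. Lysed; phospho-Akt Ser473 by HTRF after 24 h, 665/615 ratio.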
gsp agonist: agonists of gsp mutant (McCune-Albright syndrome). gsp mutant cells, cAMP HTRF, 30 min. Potency, µM (titrated, usually from 76.9 µM), without a hit: at the highest dose activation (cAMP increase), hits mostly activators. hit rate 0.13% among 340,000; active means well fitted activation curve with a large enough effect; inconclusive means small, poorly fitted or top-dose-only effect, or another doubt; inactive means no such curve, though single readings can be large or run the other way; cell line not stated here;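 further: phosphodiesterase inhibitor Ro 20-1724 added with compounds to block cAMP breakdown; potency means the concentration at half of the fitted maximal effect; nearly all actives have a fitted effect of over 60% in size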
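Cells in DMEM/10% FBS with G418 were pretreated with compounds in DMSO plus […] (300 uM stock) for 30 min at 37C. cAMP was measured by HTRF (cAMP-d2 plus anti-cAMP antibody-K) after 30 min at room temperature.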
ClpP mod: qHTS Assay for Activators of ClpP; ATP-dependent Clp protease proteolytic subunit (Bacillus subtilis (strain 168)), P80244; purified B. subtilis ClpP, FRET peptide cleavage, 20 min; Potency, µM (highest dose often 57.5 µM), inactives show top-dose activity change, negative = active; hit rate 1.9% among 340,000; active means well fitted falling curve with a large enough effect; inconclusive means small, poorly fitted or top-dose-only effect; inactive means no such curve, though single readings can be large or run the other way; further: potency means the concentration at half of the fitted maximal effect; the source files actives as falling curves though it sought activators and does not explain the sign; nearly all actives have a fitted effect of over 65% in size
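Purified B. subtilis ClpP, 10 microg/mL final in Tris/HCl pH8 with KCl, BSA, glycerol and Tween-20, cleaved an Abz/nitrotyrosine-quenched decapeptide. Fluorescence (ex 320, em 430) was read at 0 and 20 min at room temperature. Delta was normalized to 5.8 microM ADEP and DMSO/no-enzyme controls.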
gsp antagonist: gsp mutant antagonism; gsp-mutant cells, cAMP HTRF, 30 min; Potency, µM (series often up to 76.9 µM), for the others: top-dose activity change, negative = inhibition, actives largely listed as inhibitors; hit rate 0.4% among 340,000; AID 624288; calls by dose curve; cell line not stated here;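 further: intracellular cAMP measured with PDE inhibitor Ro 20-1724 present during compound exposure; potency means the concentration at half of the fitted maximal effect; on the % scale 0 is the no-effect control and ±100 the full control effect; nearly all actives have a fitted effect of over 65% in size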
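G418-selected cells were plated in DMEM/10% FBS for 16-24 h at 37C, then treated with compounds plus the PDE inhibitor […] (300 uM solution added) for 30 min at 37C. Intracellular cAMP was measured by HTRF after 30 min lysis at room temperature.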
Starred values were filed as active, the others as inactive; [ ] = another dose, or the depositor's remark.

What do the screens show for `Cc1ccc(-n2ccn(CC(=O)NCCc3ccccc3)c(=O)c2=O)cc1C`?
RXFP1 agonist: 5%; RXFP1 antagonist: 9; Akt phos inh: inactive; gsp agonist: 17%; ClpP mod: 2%; gsp antagonist: 5%

How did COc1ccc(-c2cc(C(=O)NCc3ccc(Cl)cc3)no2)cc1OC do in these assays?
RXFP1 agonist: 1%; RXFP1 antagonist: 5; Akt phos inh: -92%*; gsp agonist: 3%; ClpP mod: -7%; gsp antagonist: 12%

What do the screens show for `C=Cc1ccc2c(c1)N(C)C(=C)S2`?
RXFP1 agonist: 1%; RXFP1 antagonist: -119*; Akt phos inh: inactive; gsp agonist: -11%; gsp antagonist: 11%

Results for Cc1nc2ccccc2c2oc(C(=O)NCC3COc4ccccc4O3)cc12 (configuration not stated) ?
RXFP1 agonist: 0%; RXFP1 antagonist: -84*; Akt phos inh: inactive; gsp agonist: inconclusive; ClpP mod: -2%; gsp antagonist: 40µM*

What do the screens show for `COc1cccc(N2CC(O)=C(c3nc4ccccc4c(=O)[nH]3)C2=N)c1`?
RXFP1 agonist: 5%; RXFP1 antagonist: -6; Akt phos inh: inactive; gsp agonist: 8%; ClpP mod: 25µM*; gsp antagonist: 6%

How did CCOC(=O)C(=Cc1ccc(Br)cc1)C(=O)OCC do in these assays?
RXFP1 agonist: 5%; RXFP1 antagonist: -96*; Akt phos inh: inactive; gsp agonist: -9%; gsp antagonist: -3%

What do the screens show for `C[C@@H]1[C@H](c2ccccc2)OCCS(=O)(=O)N1Cc1ccccc1F`?
ClpP mod: -2%

How did CC(Oc1ccccc1)C(=O)N[C@@H]1C(=O)N2C(C(=O)OCC3CCCCC3)C(C)(C)S[C@H]12 (some centres not stated) do in these assays?
ClpP mod: -2%

What do the screens show for `Cc1noc(Cn2c(=O)c3cc4c(cc3n(CC(=O)Nc3ccc(C(C)C)cc3)c2=O)OCO4)n1`?
RXFP1 agonist: 0%; RXFP1 antagonist: -6; ClpP mod: 35µM*

Results for CC(=O)OCC(=O)c1ccc2ccn(C(C)=O)c2c1 ?
RXFP1 agonist: 2%; RXFP1 antagonist: -1; Akt phos inh: inactive; gsp agonist: -6%; ClpP mod: 35µM*; gsp antagonist: -2%

How did CCCCn1c(N)c(N(CC(C)C)C(=O)c2ccc(OCc3c(C)noc3C)cc2)c(=O)[nH]c1=O do in these assays?
RXFP1 agonist: 1%; RXFP1 antagonist: -6; Akt phos inh: inactive; gsp agonist: 27%; ClpP mod: -1%; gsp antagonist: 15%

Results for CCCN1C(=O)S/C(=C\c2ccc(N3CCOCC3)o2)C1=O ?
RXFP1 agonist: -5%; RXFP1 antagonist: -37; Akt phos inh: inactive; gsp agonist: 2%[15.4 µM]; gsp antagonist: -2%

How did c1ccc(-c2cc(N3CCOCC3)nc3ccccc23)cc1 do in these assays?
RXFP1 agonist: 3%; RXFP1 antagonist: -25; Akt phos inh: inactive; gsp agonist: 15%; ClpP mod: 28µM*; gsp antagonist: -13%

Results for Nc1c(Cl)cc(Cl)cc1C(=O)OCC(=O)N1CCCC1 ?
RXFP1 agonist: 5%; RXFP1 antagonist: -4; Akt phos inh: inactive; gsp agonist: 1%; ClpP mod: 22µM*; gsp antagonist: 3%

Results for O=C(O)CCc1nc2ccccc2[nH]1 ?
RXFP1 antagonist: 11

Results for CC(C)CCn1c(-c2nonc2N)nc2ccccc21 ?
RXFP1 agonist: 1%; RXFP1 antagonist: -4; Akt phos inh: inactive; gsp agonist: -22%; ClpP mod: -8%; gsp antagonist: 28µM*

Results for O=C(CSc1ncnc2c1cnn2-c1ccccc1)NCC1CCCO1 (configuration not stated) ?
RXFP1 agonist: 0%; RXFP1 antagonist: -23; Akt phos inh: inactive; gsp agonist: 18%; ClpP mod: -2%; gsp antagonist: -6%

What do the screens show for `O=C(COC(=O)C1CCCC1)Nc1cccc(Cl)c1Cl`?
RXFP1 antagonist: -74*; Akt phos inh: inactive; gsp agonist: 37%; gsp antagonist: 6%

How did CCc1ccc(CN2CCCC(C(=O)Nc3ccccc3-c3ccc(OC)cc3)C2)o1 (configuration not stated) do in these assays?
RXFP1 agonist: 0%; RXFP1 antagonist: -77*; Akt phos inh: inactive; gsp agonist: -29%; ClpP mod: -1%; gsp antagonist: -4%

How did Cc1ccc(OCCN2CCC2(C)C(=O)Nc2ccc3c(c2)OCO3)cc1 (configuration not stated) do in these assays?
Akt phos inh: inactive; ClpP mod: -6%

How did NS(=O)(=O)c1cccc(NC(=O)COC(=O)CCC2CCCC2)c1 do in these assays?
RXFP1 antagonist: -23; Akt phos inh: inactive; gsp agonist: 27%[15.4 µM]; ClpP mod: -3%; gsp antagonist: -3%

Results for Cn1c(=O)c(C(=O)COc2ccc(C#N)cc2)c(N)n(Cc2ccccc2)c1=O ?
RXFP1 agonist: 18µM*; RXFP1 antagonist: 31; Akt phos inh: inactive; gsp agonist: inconclusive; gsp antagonist: -1%

Results for COc1ccc(C(=O)N/N=C/c2ccccc2OC(=O)c2ccccc2)cc1 ?
RXFP1 agonist: -2%; RXFP1 antagonist: -17; Akt phos inh: inactive; gsp agonist: 4%; gsp antagonist: 18%

How did CCOC(=O)C1=C(C)NC2=C(C(=O)CCC2)C1c1cc(OC)ccc1OC (configuration not stated) do in these assays?
RXFP1 agonist: -1%; RXFP1 antagonist: 12; gsp agonist: -8%; ClpP mod: -7%; gsp antagonist: -5%

How did O=C(N[C@H](CO)c1ccccc1)[C@H]1O[C@@H](n2ccc(=O)[nH]c2=O)[C@H](O)[C@@H]1O do in these assays?
Akt phos inh: inactive; ClpP mod: 1%

What do the screens show for `COc1ccccc1CNC(=O)CSc1ncc2c(n1)-c1ccc(Cl)cc1N(Cc1ccccc1)S2(=O)=O`?
RXFP1 agonist: 4.5µM*; RXFP1 antagonist: 7; ClpP mod: 8%
